# Screening data deposited in PubChem by National Center for Advancing Translational Sciences (NCATS).
# D1 agonist: human D1 receptor agonism; P21728; HEK293 T-REx D1 cells, calcium flux, agonist mode; activation, % at 2 µM; hit rate 1% among 360,000; AID 504660; also: 0% is about no effect
#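 Tetracycline-induced HEK293 TREx D1 cells, force-coupled to calcium signalling, were dye-loaded with a no-wash calcium kit. Compound was pin-added after a 10 s baseline. Fluorescence was read kinetically at 1 cycle/s for 180 s, with calcium rises flagged as agonism.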
# TRHR ag: agonists of human TRH receptor | P34981 | TRHR cells, calcium flux fluo-8, FDSS agonist mode | activation, % at 2 µM | hit rate 0.18% among 360,000 | AID 493084; also: 0% is about no effect
# Target sequence (P34981 whole entry, looked up): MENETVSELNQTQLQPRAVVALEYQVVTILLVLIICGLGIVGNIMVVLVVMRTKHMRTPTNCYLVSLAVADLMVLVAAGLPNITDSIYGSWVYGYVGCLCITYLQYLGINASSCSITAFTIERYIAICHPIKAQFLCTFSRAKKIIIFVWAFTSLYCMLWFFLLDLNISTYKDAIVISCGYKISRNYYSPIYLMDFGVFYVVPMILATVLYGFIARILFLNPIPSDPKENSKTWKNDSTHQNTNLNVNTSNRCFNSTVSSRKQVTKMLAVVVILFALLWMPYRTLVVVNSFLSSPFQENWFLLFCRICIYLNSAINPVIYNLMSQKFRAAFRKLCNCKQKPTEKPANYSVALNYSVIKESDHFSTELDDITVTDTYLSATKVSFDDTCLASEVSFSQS
#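 TRHR-expressing cells loaded with fluo-8 calcium dye; 23 nL library compound pin-transferred, kinetic FDSS fluorescence (Ex 480/Em 530) recorded about 180 s for agonist-induced calcium release, before a 10 nM TRH EC20 addition for potentiator mode.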
# TRHR PAM: allosteric enhancers of human TRH receptor | P34981 | TRHR cells, fluo-8 calcium fluorescence, EC20 TRH enhancement | enhancement, % at 2 µM | hit rate 0.66% among 360,000 | AID 493056; in the data active = enhancement above about 30%; also: 0% is about no effect
#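 TRHR-expressing cells loaded with fluo-8 calcium dye were read kinetically (ex 480/em 530) during compound addition, then stimulated with an EC20 of TRH (10 nM final). Enhancement of the Gq-mediated intracellular calcium response was scored.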
# D1 antagonist: blocks dopamine activation of the human D1 receptor; P21728; HEK293 TREx D1 cells, calcium flux, dopamine EC80; stronger effect = lower value; activity change, negative = inhibition, % at 10 µM; hit rate 3.2% among 360,000; in the data active = activity change below about -30%; also: % is scaled to controls: 0 for no effect and ±100 for the full control effect
#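 Allosteric or orthosteric antagonism assessed as attenuation of the calcium response to EC80 dopamine, added 180 s after compound, in induced HEK293 Trex D1 cells loaded with no-wash calcium dye.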
# D1 PAM: enhances dopamine response at the human D1 receptor; P21728; HEK293 TREx D1 cells, calcium flux, dopamine EC20 potentiation; potentiation, % at 10 µM; hit rate 0.036% among 360,000; AID 504651; in the data active = potentiation above about 30%; also: 0% is about no effect
# An asterisk follows results filed as active; . = no result shown; ! = not active in a repeat. Most compounds without a hit are left out; they make up all but 4.6% or so of the library. Rule as the data show it, unless noted: active = activation above about 30%; inactive = the rest.
SMILES,D1 agonist,TRHR ag,TRHR PAM,D1 antagonist,D1 PAM
Cc1ccc(-c2cn3c(=O)cc(C)[nH]c3n2)cc1,0.9,0.3,-0.4,-40.0*,-0.7
O=C(COC(=O)c1cccnc1Cl)NCCCc1ccccc1,1.6,-0.5,-5.9,-3.4,-3.8
CC(C)c1ccc(OCc2ccc(C(=O)O)o2)cc1,5.2,-0.4,-2.3,4.1,-5.6
O=C(CCCOc1ccccc1)Nc1nccs1,4.7,-0.2,21.6,-8.9,-0.7
Cc1ccc(CNC(=O)c2cccnc2Sc2cccc(Cl)c2)cc1,45.9*,6.0,1.2,18.7,-5.8
FC(F)(F)c1cccc(NC(=S)NNC(=S)Nc2cccc(C(F)(F)F)c2)c1,2.3,0.1,-3.1,-33.6*,-4.8
O=c1c2cc(Br)ccc2nc(-c2ccc(Cl)cc2)n1O,107.2*,-0.8,11.9,4.4,-6.3
COc1ccc(N2C(=O)[C@@H]3[C@H](C2=O)[C@H](C(C)=O)N2c4ccccc4C=C[C@@H]32)cc1,0.9,0.0,6.3,0.5,-7.6
COc1ccc(CC(=O)N2CCN=C2SC)cc1,2.9,0.5,0.6,-79.0*,.
O=S1(=O)c2ccccc2N(Cc2ccc(Cl)cc2)c2ccccc21,32.2*,-0.5,8.0,3.5,-4.2
CCc1ccc(Nc2nc3ccccc3nc2NS(=O)(=O)c2ccccc2)cc1,17.1,0.5,-1.5,-48.6*,-4.8
CCOc1ccc(C(=O)NCCn2cc(SCC(=O)Nc3ccccc3)c3ccccc32)cc1,0.9,-1.9,7.4,-0.1,-3.5
CCc1cccc(C)c1Nc1c(-c2ccc(N(C)C)cc2)nc2cnccn12,1.8,5.6,1.1,-7.4,1.0
COc1ccc(S(=O)(=O)N(CCc2ccccc2)CC(=O)NCc2ccccc2)cc1OC,1.7,0.3,-1.8,-16.1,1.0
Cc1[nH]c2ccccc2c1/C=N/n1cnnc1,1.5,-0.4,-5.0,-7.4,-7.6
O=C(Nc1ccc(NC(=O)c2sc3ccccc3c2Cl)cc1)c1ccco1,1.2,0.7,-3.3,-5.4,-0.7
Cc1cccc(-n2ncc3c(NCCCn4ccnc4)ncnc32)c1,1.3,-0.1,1.3,12.8,0.5
CCOC(=O)c1c(S(=O)(=O)NCc2ccc(OC)cc2)c(C)n(C)c1C,1.3,-0.2,12.7,1.7,-10.4
C#CCOCCOCCOCCNc1nc(N2CCN(C(=O)[C@H]([C@@H](C)CC)n3cc([C@@H](N)CC(C)C)nn3)CC2)nc(N2CCN(C(=O)[C@H](CCCCN)n3cc([C@@H](N)CC(C)C)nn3)CC2)n1,-3.1,-0.1,37.5*,1.0,-3.8
O=C1c2cccc3c(N4CCCCC4)ccc(c23)C(=O)N1c1ccccn1,154.0*,156.5*,14.0,-26.7,-5.8
CCCCCOc1ccc(C(=O)CCC(=O)N2CCCC2)cc1,36.2*,-0.5,-2.0,-6.6,-7.4
COc1ccc(NC(=O)C2CCN(c3cnccn3)CC2)cc1Cl,5.0,0.3,-6.0,-58.0*!,-5.7
CN(C)c1ccc(/C=C/c2ccncc2)cc1,14.2,18.7,1.4,3.5,-2.5
Cc1noc(C)c1S(=O)(=O)N(CC(=O)NCc1ccc(F)cc1)c1ccc(C(C)C)cc1,2.7,0.6,-11.7,-34.7*,-5.4
N#CCC(=O)Nc1ccc(C(=O)OCC(=O)N=c2sccn2Cc2ccccc2Cl)cc1,3.6,2.0,1.0,-45.6*,-10.3
SMILES,D1 agonist,TRHR ag,TRHR PAM,D1 antagonist,D1 PAM
COc1cc(/C=C/C(=O)OCC(=O)N2CCCc3ccccc32)ccc1OC(F)F,20.9,-0.3,5.8,-2.7,0.8
COc1ccc(Cl)cc1NC(=O)[C@@]1(CC(=O)O)CC(/C=C/c2ccccc2)=NO1,4.4,0.9,-4.9,-34.7*,3.6
Oc1ccccc1C1CCCCC1c1ccccc1 (stereo unspecified),5.4,-2.4,2.8,-39.3*,-4.1
CCOC(=O)c1ccc(NC(=O)C(CC)Sc2nc3ccncc3[nH]2)cc1 (stereo unspecified),53.1*,-0.9,-1.9,25.3,-0.8
Cc1cccc(NC(=S)NC2CCSc3ccccc32)c1 (stereo unspecified),7.6,0.6,-11.7,-33.1*,-10.8
Cc1ccnc2nc(C(=O)OCC(=O)N3CC(C)CC(C)C3)nn12 (stereo unspecified),6.6,0.1,-1.8,-5.2,-1.6
O=C(C[n+]1ccc(C(=O)NCc2ccccc2)cc1)c1ccc(Cl)cc1,2.3,0.3,4.2,-23.2,-8.9
O=C(Nc1ccncc1)c1ccc(F)cc1,1.7,-0.4,-0.6,-13.3,-2.6
CCN(CC)S(=O)(=O)c1ccc(F)c(C(=O)OC2CC(C)OC2=O)c1 (stereo unspecified),0.0,0.0,-1.2,14.2,-9.4
CC1CCCC(C)N1C(=C(Cl)Cl)C(=C1SCCS1)[N+](=O)[O-] (stereo unspecified),-1.6,4.3,-13.2,29.7,2.4
CC(C)NC[C@@H](O)c1ccc(O)c(O)c1,0.2,0.4,9.6,-32.4*,5.0
CC(C)(C)c1ccc(C(=O)NCC(=O)OCc2ccc([N+](=O)[O-])cc2)cc1,10.0,-0.3,-7.0,-35.0*,-8.0
O=C(Nc1cccc2ccccc12)N1CCCN(c2c(Cl)cncc2Cl)CC1,-0.3,0.4,-5.7,7.6,-0.6
CC(=O)c1c(C)n(-c2ccccc2)c2ccc(O)cc12,-0.1,-0.6,4.3,-38.1*,-6.1
CN(C)CCCNC(=S)N1CCn2c(nc3ccccc32)C1,2.1,-0.7,5.3,11.4,-8.8
O=C(O)c1ccc(NC(=O)c2cccc(N3C(=O)C4C5CCC(C5)C4C3=O)c2)cc1 (stereo unspecified),2.5,-0.2,-8.7,8.6,-1.6
CCC(NC(=O)COC(=O)C1CC2CCCC(C1)C2=O)c1ccc(Br)cc1 (stereo unspecified),4.8,-0.3,-11.0,-56.2*,-5.9
COc1ccc(-c2cc(C(=O)N3CC4(C)CC3CC(C)(C)C4)no2)cc1OC (stereo unspecified),4.4,0.1,1.3,8.2,1.0
NC(=O)C1CCN(CC(=O)Nc2ccccc2Sc2ccccc2)CC1,3.2,0.1,-2.5,2.7,4.5
CCN1C(=O)/C(=C/c2ccc(N3CCCC3)cc2)NC1=S,241.7*,110.6*,17.8,-52.5*,10.5
CN1CCN(c2nc(-c3ccco3)cc(C(F)(F)F)n2)CC1,-0.6,0.4,-0.5,-67.8*,-5.2
CCOC(=O)C1CCN(S(=O)(=O)c2c(Cl)ccc3nonc23)CC1,4.0,3.5,4.2,-35.2*,-8.2
CCCCn1c(N)c(N(CCOC)C(=O)c2ccc(S(=O)(=O)N(CC)c3ccccc3)cc2)c(=O)[nH]c1=O,1.1,0.2,2.1,-15.9,1.2
COc1cccc(N2CCN(C(=O)c3cccn3-c3nnc(N4CCCC4)s3)CC2)c1,3.2,-0.8,2.9,-1.7,-3.2
CCOc1ccc(C(=O)NC2CC3CCCC(C2)N3Cc2ccccc2)cc1 (stereo unspecified),5.2,0.5,20.9,-15.8,-14.0
C#CCOCCOCCOCCNc1nc(N2CCN(C(=O)CCCCCCCCCCNC(=O)[C@@H](CCC(=O)O)n3cc(CCCCCN)nn3)CC2)nc(N2CCN(C(=O)CCCCCCCCCCNC(=O)[C@@H](CCC(=O)O)n3cc(CCCCCN)nn3)CC2)n1,10.3,0.1,-10.2,-32.3*,-6.4
